Screening results deposited in PubChem BioAssay by National Center for Advancing Translational Sciences (NCATS).
Tb PFK block = blocks T. brucei phosphofructokinase; Potency, µM (series often up to 57.5 µM), for inactives: top-dose activity, negative = inhibition, most hits filed as inhibitors; O15648; T. brucei PFK, ADP-Glo luminescence; AID 485367; hit rate 0.17% among 330,000;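 further: 0% = uninhibited 1x PFK enzyme wells and -100% = no-enzyme wells; nearly all actives have a fitted effect of over 60% in size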
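Compounds were pin-transferred as a titration series up to 57 uM into substrate buffer (0.5 mM F6P, 0.1 mM ATP, pH 8.0), then 1.25 nM PFK was added and reactions ran 45 min before ADP-Glo detection.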
Pin1 inhibitor = inhibitors of human Pin1; hit rate 0.009% among 390,000; AID 504891; Q13526; Potency, µM (titrated, usually from 115 µM), for the others: top-dose activity, negative = inhibition, hits mostly inhibitors; Pin1 FP peptide displacement, HiFluor488, 10 min; active means well fitted inhibition curve with a large enough effect in the polarisation, with a control signal flat, not every such curve was filed as active; inconclusive means small, poorly fitted or top-dose-only effect, or effect the other way, or a change in a side signal; inactive means no such curve, though single readings can be large or run the other way; the % refers to the polarisation; further: on the % scale 0 is the no-effect control and ±100 the full control effect
S-ASM inh = inhibitors of human secretory acid sphingomyelinase | P17405 | placental ASM, HMU-PC fluorogenic substrate, 60 min | Potency, µM (titrated, usually from 57.5 µM), for the others: top-dose activity change, negative = inhibition, hits mostly inhibitors | hit rate 0.006% among 340,000 | AID 504937
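Fluorescence read-out (Ex 386 nm, Em 447 nm) after stopping the reaction at pH 10. Enzyme: ASM from human placenta; substrate HMU-PC0, 9 uM final; 60 min, 37 °C. Compound preincubation 10 min, ambient temperature.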
TDP1 inh = inhibitors of human tyrosyl-DNA phosphodiesterase TDP1. hit rate 0.28% among 350,000. AID 485290. recombinant TDP1, AlphaScreen DNA substrate cleavage. Q9NUW8. Potency, µM (series often up to 130 µM), without a hit: top-dose activity change, negative = inhibition, usual class: inhibitors; further: on the % scale 0 is the no-effect control and ±100 the full control effect; nearly all actives have a fitted effect of over 40% in size
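Tdp1 1 nM final; 15 min RT w/ cpd; substrate 15 nM, 5 min; beads 10 ug/ml, 10 min; AlphaScreen read. Neg ctrl: no enzyme.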
PLK1 PBD block = PLK1 (human) polo-box domain binding inhibition. hit rate 2.8% among 360,000. Plk1 PBD binding of FITC phosphopeptide, fluorescence polarization. AID 720504. Potency, µM, inactives show max response, negative = inhibition, hits mostly inhibitors; further: series mostly up to about 57 µM; on the % scale 0 is the no-effect control and ±100 the full control effect; nearly all actives have a fitted effect of over 65% in size
VDR inh = inhibitors of human vitamin D receptor. P11473. VDR-SRC2-3 peptide fluorescence polarization, 2 h. Potency, µM, for the others: max response, negative = inhibition, most hits filed as inhibitors. hit rate 0.93% among 400,000; further: on the % scale 0 is the no-effect control and ±100 the full control effect
Target sequence (P11473 whole entry, looked up): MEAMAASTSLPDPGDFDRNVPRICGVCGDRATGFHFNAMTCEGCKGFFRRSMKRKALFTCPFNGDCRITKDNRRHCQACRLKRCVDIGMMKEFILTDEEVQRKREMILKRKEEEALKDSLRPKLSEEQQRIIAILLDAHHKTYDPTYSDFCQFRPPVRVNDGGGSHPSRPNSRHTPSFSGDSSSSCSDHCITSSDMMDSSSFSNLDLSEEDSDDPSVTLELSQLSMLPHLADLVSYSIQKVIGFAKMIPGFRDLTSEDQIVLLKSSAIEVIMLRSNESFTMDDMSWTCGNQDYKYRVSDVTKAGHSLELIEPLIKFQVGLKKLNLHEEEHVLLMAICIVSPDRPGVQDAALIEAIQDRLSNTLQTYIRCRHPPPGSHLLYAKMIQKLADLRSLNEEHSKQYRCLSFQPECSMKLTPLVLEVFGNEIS
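Inhibition of the VDR/SRC2-3 peptide interaction is quantified by fluorescence polarization. Compounds (23 nl, pintool) incubate with the reagents for 2 hours at ambient room temperature.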
* hit, by the source's call; i = inactive; ? = inconclusive; . = not tested or not shown; [ ] = remark or other dose. Hits are enriched below; roughly 3.1% of the tested compounds scored in any of these assays. Unless noted, the call rests on the fitted dose curve; in most records, active means well fitted curve in the direction sought with a large enough effect; inconclusive means small, poorly fitted or top-dose-only effect, or another doubt; inactive means no such curve, though single readings can be large; an effect the other way counts as inactive or inconclusive. Potency means the concentration at half of the fitted maximal effect.

SMILES	Tb PFK block	Pin1 inhibitor	S-ASM inh	TDP1 inh	PLK1 PBD block	VDR inh
O=C(NCC(=O)N(c1ccc2c(c1)OCO2)C(C(=O)NC1CCCC1)c1ccncc1)c1ccco1 (stereo not drawn)	?	?	2.7%	.	2.67µM*	-21.4%
CCOC(=O)Cc1c(C)nc2c(-c3ccc(Cl)cc3)cnn2c1C	-0.2%	?	1.2%	.	18.9µM*	-12.8%
CCc1ccc([C@@H]2CC=C(C(=O)O)[C@H](c3ccc(Br)cc3)N2S(=O)(=O)c2ccc(C)cc2)cc1	0.0%	.	-29.2%	-2.7%	26.7µM*	?
COC(=O)N1CCN(/[N+]([O-])=N/Oc2ccc([N+](=O)[O-])cc2[N+](=O)[O-])CC1	.	-8.0%	.	8.5%	.	?
CCOC(=O)c1sc(=S)n(-c2ccccc2)c1N	-7.3%	-9.2%	-2.7%	2.8%[56.1 µM]	-17.4%	-6.7%
Nc1cc(Nc2ccc(Br)cc2)nc(N)n1	-8.0%	?	-1.3%	6.8%	-18.5%	44.7µM*
O=S(=O)(c1ccccc1)c1nnn2c1nc(Nc1ccccc1)c1cc(Cl)ccc12	.	15.8%	.	2.0%	.	-2.1%
CCOc1ccc(-n2c(N)c(C(=O)NCc3ccco3)sc2=S)cc1	-17.3%	-1.9%	-2.6%	2.1%	21.2µM*	?
Cc1ccc(NS(=O)(=O)c2ccc3c(c2)CC(=O)N3C)cc1C	.	-0.9%	.	1.5%	.	.
CC(C)Oc1ccc(C(=O)NCc2ccco2)cc1	15.2%	-1.9%	1.6%	2.3%	26.7µM*	-4.6%
O=S1(=O)N=C(Oc2cccc(C(F)(F)F)c2)c2ccccc21	.	-0.6%	.	1.7%	.	.
O=C(O)c1ccc(NC(=S)NC(=O)c2ccc3ccccc3c2)cc1	2.7%	?	.	31.6µM*	?	-12.5%
COc1ccccc1CN1C(=O)CNC1=S	2.3%	-9.4%	4.6%	2.7%	-5.4%	4.0%
CCCn1nnnc1NCc1c(F)cccc1Cl	2.7%	-1.1%	5.4%	0.0%	8.44µM*	?
CC(=O)N1CC(C)Sc2ccc(S(=O)(=O)NCCc3cccc(C)c3)cc21 (stereo not drawn)	1.3%	-3.6%	-0.4%	0.9%	11.9µM*	?
CCOC(=O)c1cnc2c(Cl)cc(Cl)cc2c1NCCCN1CCOCC1	-0.2%	-0.1%	15.7%	.	13.4µM*	-4.7%
COc1ccc2c(ccc[n+]2CC(=O)c2ccccc2)c1	1.0%	11.9%	57.7%	.	5.7%	29.9%
O=C1CCCc2cc(S(=O)(=O)N3CCCC(C(=O)Nc4ccc(F)c(Cl)c4)C3)ccc2N1 (stereo not drawn)	.	-10.8%	.	-4.2%	.	7.8%
Cc1ccc(S(=O)(=O)N2CCN(c3cc(-c4cccs4)nc4ccccc34)CC2)cc1	.	-0.1%	.	.	.	-19.1%
COc1ccc(S(=O)(=O)Nc2cccc3ccccc23)cc1	.	-2.2%	.	0.3%	.	22.1%
Cc1ccc(S(=O)(=O)Nc2nc(C)c(NC(=O)Nc3ccc(Cl)cc3Cl)s2)cc1	0.0%	-11.3%	-18.4%	0.0%	21.2µM*	-18.7%
CCN(CC)S(=O)(=O)c1ccc(NCC2COc3ccccc3O2)c([N+](=O)[O-])c1 (stereo not drawn)	2.4%	21.7%	?	2.7%	7.2%	-2.7%
Cn1nc([N+](=O)[O-])c(C(C#N)c2ccccn2)c(Cl)c1=O (stereo not drawn)	1.5%	-9.8%	-0.9%	2.5%	29.9µM*	-5.6%
O=C(c1ccco1)N1CCN(S(=O)(=O)c2ccccc2[N+](=O)[O-])CC1	2.9%	1.1%	-0.5%	-0.6%	29.9µM*	-9.9%
CCN(C(=O)CSc1nc2ccccc2c(=O)n1Cc1ccc(C)cc1)C1CCS(=O)(=O)C1 (stereo not drawn)	-0.4%	-4.1%	-4.8%	.	-4.3%	-0.9%
COc1ccc(C2Nc3ccccc3C(=O)N2Cc2ccccc2)cc1COc1ccc([N+](=O)[O-])cc1 (stereo not drawn)	.	1.3%	.	1.9%	.	-9.3%
c1ccc(C2=Nn3c(nnc3-c3ccco3)SC2)cc1	-2.1%	2.5%	-3.5%	5.1%	29.9µM*	-2.0%
N#Cc1cccc(NC(=O)Cn2cnc(S(=O)(=O)N3CCCC3)c2)c1	-10.6%	2.9%	1.6%	1.3%	-9.3%	-3.0%
